Most compounds without a hit are left out; they make up all but 13% or so of the library.
USP17 inh: inhibitors of human USP17 deubiquitinase; A8MUK1; purified USP17, Ub-rhodamine cleavage fluorescence, 3 h; inhibition, % at 50 µM; hit rate 6.5% among 47,000; AID 1645855
USP30 block: blocks human USP30 ubiquitin-rhodamine cleavage. inhibition, % at 25 µM. purified USP30, Ub-rhodamine cleavage fluorescence. hit rate 5.3% among 47,000. Q70CQ3
Target sequence (Q70CQ3 whole entry, looked up): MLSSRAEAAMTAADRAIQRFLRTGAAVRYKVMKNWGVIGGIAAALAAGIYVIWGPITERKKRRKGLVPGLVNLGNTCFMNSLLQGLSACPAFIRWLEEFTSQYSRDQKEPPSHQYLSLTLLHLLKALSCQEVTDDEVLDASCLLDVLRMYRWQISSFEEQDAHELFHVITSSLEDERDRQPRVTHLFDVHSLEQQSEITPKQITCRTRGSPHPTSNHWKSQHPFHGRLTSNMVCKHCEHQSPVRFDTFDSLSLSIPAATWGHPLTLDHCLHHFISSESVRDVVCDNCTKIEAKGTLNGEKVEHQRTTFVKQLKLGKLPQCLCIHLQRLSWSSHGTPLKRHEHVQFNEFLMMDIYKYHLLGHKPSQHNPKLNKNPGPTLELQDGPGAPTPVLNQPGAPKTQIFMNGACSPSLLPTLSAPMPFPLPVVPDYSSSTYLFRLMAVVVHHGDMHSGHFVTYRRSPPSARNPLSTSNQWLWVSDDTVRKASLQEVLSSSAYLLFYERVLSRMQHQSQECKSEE
OTUD3 inh: human OTUD3 deubiquitinase inhibition. purified OTUD3, Ub-rhodamine fluorescence, 2 h. hit rate 0.7% among 47,000. inhibition, % at 25 µM. AID 1645858. Q5T2D3
USP8 inh: inhibitors of human USP8 deubiquitinase; P40818; purified USP8, Ub-rhodamine cleavage fluorescence, 30 min; inhibition, % at 20 µM; hit rate 4.2% among 47,000; AID 1645853
USP28 inh: human USP28 deubiquitinase inhibition | Q96RU2 | purified USP28, Ub-rhodamine cleavage fluorescence, 30 min | inhibition, % at 25 µM | hit rate 3% among 47,000
Numbers stand for hits; i = inactive. Cut-off read from the data, not from the text of the source: active = inhibition above about 30%; inactive = the rest.

SMILES	USP17 inh	USP30 block	OTUD3 inh	USP8 inh	USP28 inh
CC1(C)CC(n2[nH]c(=O)c3c2NC(=O)CSC3c2ccccc2)CCO1 (stereo not given)	i	33	i	i	i
COc1ccc(OC)c(-c2c(C#N)c(C)nc3c2N2CCC3CC2)c1	49	43	33	i	94
C=C/C(C)=C/[C@H](C)C(=O)C[C@H](O)CC1CC(=O)NC(=O)C1	i	i	i	i	i
CCC(CC(C)C(=O)O)C(=O)CC/C1=C/C(C)C/C(C)=C/C(C)C(O)C(C)CCC(CCCC/C=C/C(C)CCC(C)OC(=O)CC(CC(=O)O)C(=O)O)OC(=O)CC(C(=O)O)CC(=O)OC1 (stereo not given)	i	32	i	i	i
N#CC(=O)c1c[nH]c2ccccc12	i	i	i	i	i
CC(C)c1cc2c(c(O)c1O)C1(C(=O)O)CCCC(C)(C)C1CC2 (stereo not given)	88	81	46	i	53
CC1CCCCN1Cc1nc2ccc([N+](=O)[O-])cc2c(=O)n1-c1ccccc1F (stereo not given)	i	i	i	i	i
COc1cc(N2CC[C@@H]3OCCN(C)[C@H]3CC2)ncn1	i	33	i	i	i
Cc1ccc(CN2CC[C@@H]3[C@@H](CO[C@H]3CNc3ncccn3)C2)s1	i	i	i	i	i
CCCCCC(O)c1c(O)cc2c(c1O)C(=O)c1c(O)cc(O)cc1C2=O (stereo not given)	58	i	i	i	i
CN(C)Cc1c[nH]c2c(OCc3ccccc3)cccc12	i	35	i	i	45
CN(C)[C@@H]1C(=O)C(C(N)=O)=C(O)[C@@]2(O)C(=O)C3=C(O)c4c(O)cccc4[C@@](C)(O)[C@H]3C[C@@H]12	51	i	i	i	i
CCCC1Cc2cc3c(c(O)c2C(=O)O1)-c1c(c(OC)c2oc4c(O[C@H]5C[C@H](O)[C@H](O[C@H]6C[C@H](O)[C@H](O[C@H]7C[C@H](OC)[C@H](O)C(C)O7)C(C)O6)C(C)O5)ccc(O)c4c(=O)c2c1O)[C@H](O)[C@@H]3O (stereo not given in full)	37	i	i	i	i
CC1CCC/C=C/C=C/C(O)CC(O)C/C=C\C=C\C(O)C/C=C/C=C\C(=O)O1 (stereo not given)	i	i	i	i	i
CC(C)N(C)C(=O)C1=NOC2(CCCNC2)C1 (stereo not given)	i	i	i	i	i
Cc1cc(C)nc(-n2nc(C)c3c2NC(=O)CSC3c2ccc(F)cc2)n1 (stereo not given)	i	i	i	i	i
c1ccc(CN2CC[C@@H]3[C@@H](CO[C@@H]3CNc3ncccn3)C2)nc1	i	i	i	i	i
O=C1CSC(c2ccc(F)cc2)c2c(n(C3CCCCCC3)[nH]c2=O)N1 (stereo not given)	i	30	i	83	i
COCCN1CCO[C@@H]2CCN(C(=O)c3ccno3)CC[C@H]21	i	i	i	i	i
CC(C)c1cc2c(c(O)c1O)[C@@]1(C(=O)O)CCCC(C)(C)[C@@H]1CC2	79	57	36	i	39
CC[C@@]1(O)C[C@H](O[C@@H]2C[C@@H](N(C)C)[C@@H](O[C@@H]3C[C@@H](O)[C@@H](O[C@@H]4CCC(=O)[C@@H](C)O4)[C@@H](C)O3)[C@@H](C)O2)c2c(cc3c(c2O)C(=O)c2c(O)ccc(O)c2C3=O)[C@H]1C(=O)OC	i	i	i	i	i
O=C(Nc1cccnc1)[C@H]1CC[C@@H]2[C@@H](CCN2Cc2ccco2)O1	i	i	i	i	i
NCC1OC(OC2C(N)CC(N)C(O)C2O)C(N)C(O)C1O (stereo not given)	i	i	i	i	i
Cn1c(=O)c2ncnnc2n(C)c1=O	95	83	90	98	96
COc1ccc(C2SCC(=O)Nc3c2c(=O)[nH]n3C2CCCCC2)cc1 (stereo not given)	68	i	i	i	i
CCc1cc2c(cc1-c1csc(C)n1)C(C)(C)CCC2(C)C	i	i	i	i	i
O=C1CSC(c2ccc(Cl)cc2)c2c(n(C3CCCC3)[nH]c2=O)N1 (stereo not given)	i	i	i	i	i
CCC(CC)n1[nH]c(=O)c2c1NC(=O)CSC2c1ccc2c(c1)OCO2 (stereo not given)	65	i	i	43	i

Compound activity (PubChem BioAssay)
